# Screening results as filed in PubChem BioAssay.
# TIM10 inh: inhibits growth of TIM10 yeast strain. AID 463195. inhibition, % at 10 µM. S. cerevisiae TIM10 strain growth, BacTiter-Glo luminescence, 24 h. 330,000 tested, 1.4% active;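 active means inhibition of 40% or more at the single tested concentration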;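 further: wild-type TIM10 isogenic control strain grown at permissive 25 °C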
# NALP1 inh: inhibitors of NALP1 inflammasome in yeast; S. cerevisiae NALP1/ASC/caspase-1 growth, X-gal OD620, 72 h; inhibition, % at 10 µM; 280,000 tested, 0.61% active; in the data active means inhibition mostly above about 24%, no sharp cut-off; inactive means mostly below about 32%
# tim23-1 inh: inhibits growth of tim23-1 mutant yeast | S. cerevisiae tim23-1 growth, BacTiter-Glo luminescence, 24 h | inhibition, % at 20 µM | 330,000 tested, 1.3% active;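 active means growth inhibition of the mutant yeast at or above 50%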;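 further: temperature-sensitive mutant grown at 25 °C; plate controls were DMSO-treated mutant yeast for no effect and medium wells lacking yeast for full effect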
# tim10-1 inh: inhibits growth of tim10-1 mutant yeast. 330,000 tested, 2.2% active. S. cerevisiae tim10-1 ts strain growth, BacTiter-Glo, 24 h. inhibition, % at 20 µM;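 active means inhibition of at least 40%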;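 further: mutant grown at 25 °C; 0% = DMSO wells with yeast and 100% = wells holding no yeast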
# NALP3 yeast inh: inhibitors of NALP3 inflammasome in yeast; Yeast reconstituted NLRP3/ASC/caspase-1, beta-gal luminescence, 24 h; inhibition, % at 10 µM; 330,000 tested, 0.39% active;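 active means inhibition of 50% or more; inactive means inhibition below 50%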;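 further: plate controls were induced DMSO wells for no effect and uninduced yeast grown without galactose for full effect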
# tim10-1 conf: tim10-1 yeast growth inhibition, confirmed | shares compounds with tim10-1 inh | inhibition, % at 20 µM | 7,400 tested, 56% active | S. cerevisiae tim10-1 ts strain growth, BacTiter-Glo, 24 h;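 active means inhibition of yeast growth at or above a set limit in either of two repeat tests at 20 µM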;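 further: tim10-1 mutant grown at permissive 25 °C to find synthetic lethal compounds; 0% = DMSO yeast wells and 100% = medium wells without yeast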
# The depositor's hits bear a star; . = no result shown. Hits are enriched below; roughly 4% of the tested compounds scored in any of these assays.
SMILES,TIM10 inh,NALP1 inh,tim23-1 inh,tim10-1 inh,NALP3 yeast inh,tim10-1 conf
COc1ccc(OCC(=O)NC2CCSc3ccccc32)cc1 (stereo not given),-10,.,11,-4,24,.
Cc1nn(-c2ccc(F)cc2F)c2c1-c1nc(N3CCCC3)ncc1CC2,35,-15,28,45*,9,20
NC(=S)N/N=C/c1ccc(-c2cc(Cl)cc(Cl)c2)o1,8,-2,-5,29,-1,.
CC(C)Cc1nc2oc3c(NCCCN4CCOCC4)ncnc3c2c2c1CCC2,15,9,1,24,0,.
COCCCNC(=S)N1CCN(c2nc(-c3ccccc3)cs2)CC1,6,-3,36,40*,24,13
O=C(Nc1ccc(Cl)cc1)NC1CCCCC1Cc1ccco1 (stereo not given),38,-3,7,47*,18,41*
C=CCn1c(SCc2ccc(C#N)cc2)nnc1-c1ccc(C)cc1,17,6,36,44*,-3,28
Cc1ccc2oc(C(=O)N(Cc3ccc(N(C)C)cc3)CC3CCCO3)c(C)c2c1 (stereo not given),1,6,37,40,8,-11
Cc1[nH]n(-c2ccc([N+](=O)[O-])cc2)c(=O)c1C=NCCN1CCN(C(=O)c2cccc(F)c2)CC1,23,11,38,42*,28,48*
COc1cc(C(O)P(=O)(OC2CCCCC2)c2ccc(N(C)C)cc2)cc(OC)c1OC (stereo not given),18,2,6,16,9,.
Cc1cccn2c(=O)c3cc(C(=O)NC4CCCC4)c(=N)n(Cc4ccc(F)cc4)c3nc12,13,8,19,43*,7,-18
O=C(NCc1ccc2[nH]c3c(c2c1)CCCC3)c1ccc(S(=O)(=O)N2CCCCC2)cc1,1,37,6,7,12,.
CCOC(=O)c1ccccc1NC(=O)COC(=O)CN1C(=O)C2CC=CCC2C1=O (stereo not given),11,13,16,10,8,.
C#CCOCCOCCOCCNc1nc(N2CCN(C(=O)CCCCCCCCCCNC(=O)Cn3cc(C[C@@H](C)O)nn3)CC2)nc(N2CCN(C(=O)CCCCCCCCCCNC(=O)Cn3cc(C[C@@H](C)O)nn3)CC2)n1,-5,.,6,4,11,.
COC(=O)c1cccc(NC(=O)c2cc3sccc3n2C)c1,31,12,34,44*,7,31
CCOc1ccc(N2CC(C(=O)OCC(=O)c3ccc(OC)cc3)CC2=O)cc1 (stereo not given),-1,3,26,28,2,.
NNC(=O)c1ccc(COc2ccc3ccccc3c2)o1,4,-16,33,42*,25,13
Cc1cccc2nc(-c3cccnc3)c(NCCC(C)C)n12,23,0,40,46*,1,40*
CC(C)CC(NC(=O)C(NC(=O)C1OC2OC(C)(C)OC2C2OC(C)(C)OC12)C(C)C)C(=O)O (stereo not given),-8,5,1,-5,10,.
CCOc1cc(C)c(S(=O)(=O)Nc2ccc(Cl)cn2)cc1C,26,17,18,25,10,.
CCc1ccc(/C=c2\s/c(=C\C(=O)C(C)(C)C)[nH]c2=O)cc1,32,23,50,53*,16,44*
O=C(CCCn1c(=O)[nH]c2ccccc2c1=O)NC1CCCCCC1,9,26,14,16,-3,.
Oc1ccc(Br)cc1/C=N/n1cnc2ccccc21,34,0,33,42*,13,24
Cc1ccccc1C(=O)NC(=S)Nc1ccccc1N1CCCC1,37,10,47,51*,5,37*
O=C(/C(=C/O)N=Nc1cccc(C(F)(F)F)c1)c1ccccc1,28,0,29,24,16,.
SMILES,TIM10 inh,NALP1 inh,tim23-1 inh,tim10-1 inh,NALP3 yeast inh,tim10-1 conf
CC(C)NC(=S)N/N=C1\CCCCc2ccccc21,34,-18,35,57*,-11,38*
O=C(Cn1c(=O)c2cccn2c2cccnc21)N1CCN(c2ccc(Cl)cc2)CC1,12,34,38,43*,8,-14
Cc1ccc(-c2nc(Nc3ccc(N4CCOCC4)cc3)c3ccccc3n2)cc1,22,0,47,31,35,.
N#Cc1cccc(NC(=O)CN2CCN(Cc3ccccc3)CC2)c1,0,12,3,-25,18,.
COCc1cc(CNC(=O)C2CCC(=O)N(Cc3cccc(OC)c3)C2)[nH]n1 (stereo not given),3,26,9,-2,16,.
COc1ccc(NC(=O)c2cn(CCC#N)nc2-c2cccs2)cc1,36,.,28,41*,12,25
NC(=O)c1ccc(NC(=O)CCN=C2NS(=O)(=O)c3ccccc32)cc1,1,.,-10,-5,-1,.
COc1ccc(Cl)cc1Nc1nc(N)nc(C(F)(F)F)n1,26,-18,17,48*,15,14
CN1CCCN(C(=O)c2ccc(Br)cc2)CC1,-6,-13,-5,1,10,.
CN(Cc1ccccc1)Cc1nc2c(c(=O)n(C)c(=O)n2C)n1Cc1ccc(Cl)cc1,29,.,31,40*,0,25
COc1ccccc1N/C(=N/S(=O)(=O)c1ccc(Cl)cc1)c1ccccc1,26,31,37,41*,9,28
NC(=O)C1CCCN(C(=O)c2cccc(S(=O)(=O)N3CCCCCC3)c2)C1 (stereo not given),-5,.,-2,-4,12,.
Cc1oc(-c2ccc(Cl)cc2)nc1CS(=O)CC(=O)NC1CCCCCC1 (stereo not given),29,9,31,33,-13,.
COc1ccc(NC(=O)Nc2ccc(CC(=O)O)cc2)cc1,-1,10,4,1,23,.
Cc1ccccc1C(=O)Oc1cc(N)n(S(=O)(=O)c2ccccc2)n1,31,15,22,48*,0,27
CCCOc1cccc(-c2cc(C(=O)NNC(=S)NCC)c3ccccc3n2)c1,33,0,24,54*,6,50*
O=S(=O)(Nc1ccc(-n2cccc2)cc1)c1ccc(F)cc1,16,11,27,17,3,.
N/C(=N\OC(=O)CCC1CCCC1)c1ccccn1,27,19,30,20,29,.
CCOC(=O)N1CCN(C(=O)c2ccc(CSc3ccc(Cl)cc3)cc2)CC1,34,-4,38,45*,31,45*
CC(C)C(=O)N1CCN(c2ccccc2NC(=O)c2ccc([N+](=O)[O-])o2)CC1,35,7,45,59*,23,56*
Cc1nn(CC(=O)NCCCN2CCC(Cc3ccccc3)CC2)c(=O)c2cc(-c3ccccc3)nn12,-77,-3,-47,-47,-1,.
Cc1ccc(S(=O)(=O)CC(=O)N2CC(C)OC(C)C2)cc1 (stereo not given),13,10,6,3,3,.
N/C(=N\OC(=O)c1cccc2ccccc12)c1cccnc1,34,22,26,62*,0,65*
Cc1cccc(CN2C(=O)/C(=C\c3ccc(C(=O)NCCN4CCOCC4)cc3)Sc3ccccc32)c1,10,12,35,42*,1,10
CCCC(=O)NC(c1ccc(Cl)cc1Cl)c1ccc2cccnc2c1O (stereo not given),-63,-3,49,-12,15,.
Cc1ccc(C(=O)Nc2ncn[nH]2)cc1,6,1,12,4,12,.
Cc1ccc(C(=O)Nc2ccc(C(=O)NCC3CCCO3)cc2)cc1 (stereo not given),-7,0,2,5,20,.
